Our source for the outcome and AC50 values is PubChem BioAssay (EPA / NIEHS).

Active and inactive are the calls of the source. How the source made its calls: active means hit-call score of the fitted dose curve at least 0.9, where 1 is the maximum; inactive means score below 0.9.

For orientation: AC50 means the concentration at which the activity in the assay is half-maximal.

A short description of the experiment: CCTE_Padilla_ZF_Score.Spine: CCTE's 144 Hour Post-fertilization zebrafish Assay Score for Spine Malformation, Padilla Lab (AID 2284407). The method, then:
CCTE_Padilla_ZF_Phenotype_Score is a whole embryo, multiplexed assay using zebrafish ova exposed for 144 hours post fertilization on a 96-well plate.CCTE_Padilla_ZF_Score.Spine is one of one assay component(s) measured or calculated from the CCTE_Padilla_ZF_Phenotype_Score assay. It is designed to make measurements of zebrafish development as detected with brightfield microscopy of developing zebrafish embryos.Data from the assay component CCTE_Padilla_ZF_Score.Spine was analyzed into 1 assay endpoints. This assay endpoint, CCTE_Padilla_ZF_Score.Spine, was analyzed in the positive analysis fitting direction relative to DMSO as the negative control and baseline of activity. Using a type of viability reporter, gain-of-signal activity can be used to understand changes in developmentals as they relate to the whole embryo. To generalize the intended target to other relatable targets, this assay endpoint is annotated to the zebrafish development intended target family, where the subfamily is body axis morphogenesis.
Zebrafish husbandry: Wild type adult zebrafish (Danio rerio; undefined outbred stock obtained from Aquatic Research Organisms, Hampton, NH, 03842) were housed in an AAALAC-approved animal facility at 28C with a 14:10 h light: dark cycle (lights on at 08:30 h). Adult fish (2-3 females per male; density = 15-20 adults per tank) were kept in one of several 9-liter (L) flow-through colony tanks (Aquaneering Inc., San Diego, CA). All adults in a colony tank were placed in a 2 L (static) breeding tank (Aquatic Habitats, Apopka, FL) one hour prior to light onset. Typically, adults from two to three colony tanks were mated on the same day. Two hours after light onset the adults were returned to the colony tank. All embryos were gathered from each breeder tank, pooled, and placed in a 28C water bath for 2 h, followed by two washes with 0.06% bleach (v/v) in 10% Hanks' Balanced Salt Solution (13.7 mM NaCl 0.54 mM KCl, 25 uM Na2HPO4, 130 uM CaCl2 100 um MgSO4 and 420 um NaHCO3,), hereafter referred to as Hanks' solution, for 5 min in order to remove any residual bacteria or fungi. Immediately following washing, the embryos were examined, and healthy embryos were separated from dead or unfertilized eggs and moved into fresh Hanks'. Chemical exposures: Zebrafish embryos were exposed in 96-well plates. Between 6- and 8-hours post fertilization (hpf), healthy embryos (with chorions) were transferred, one embryo per well, into 96 well (0.5 mL) microtiter plates (Cell Culture-Treated, Flat-Bottom Microplate 96 well [Corning Costar, Kennebunk, ME; Cat 09-761-145]) filled with 200 uL of Hanks' solution. A random number generator was used to assign the order in which the rows of embryos were plated in 96 well plates each week. After plating, the embryos were dosed with 0.8 uL of the chemical dosing solution then immediately sealed with AlumaSeal II (Excel Scientific Inc, Victorville, CA) to prevent volatilization of the chemicals, and then placed in a leakproof secondary container. These containers were placed in an incubator maintained on a 14:10 h light: dark cycle at 26C for rearing. On 5 dpf, live larvae were gently moved out of the plate with test chemicals and into a new 96 well mesh plate (Millipore Corp., Bedford, MA) with just the Hanks' solution. Once within the mesh well plate, the animals were rinsed with 400 uL of fresh Hanks' three times, and then the plates were covered with a non-adhesive material (Microseal A, BioRad, Hercules, CA), plate lid added, and then plate sides wrapped in Parafilm (PM992, Bermis Company, Neenah, WI), and returned to the incubator. […]
`C=CC(=O)OCCC(F)(F)C(F)(F)C(F)(F)C(F)(F)F`: the result was inactive.

Regarding `O=C(O)C(F)(F)OC(F)(F)C(F)(F)OC(F)(F)C(F)(F)OC(F)(F)F`, the compound was classed as inactive.

Consider `NC(=O)C(F)(F)C(F)(F)C(F)(F)F`, for which the outcome was inactive.

Consider `O=C(O)CCC(F)(F)C(F)(F)C(F)(F)F`, for which the result was inactive.

In the case of `NC(=O)C(F)(F)C(F)(F)C(F)(F)C(F)F`, the compound was classed as inactive.

For `O=C(O)C(F)(F)C(F)(F)C(F)(F)OC(F)(F)F`, the compound was called inactive.

For `O=S(=O)(O)CCC(F)(F)C(F)(F)C(F)(F)C(F)(F)F`, the call was inactive.

In the case of `O=C(O)C(F)(F)C(F)(F)C(F)(F)C(F)(F)C(F)(F)C(F)(F)C(F)F`, the outcome was inactive.

As for `O=C(O)C(F)(F)C(F)(F)C(F)(F)C(=O)O`, the compound was classed as inactive.

Take `NCC(F)(F)C(F)(F)C(F)(F)C(F)(F)C(F)(F)C(F)(F)F`: the compound was called inactive.

As for `NCC(F)(F)C(F)(F)C(F)(F)C(F)(F)C(F)(F)C(F)(F)C(F)(F)C(F)(F)F`, the compound was classed as inactive.

`O=S(=O)(OCC(F)(F)F)C(F)(F)C(F)(F)C(F)(F)C(F)(F)F`: the call was inactive.

For the compound `C=C(C)C(=O)OCC(F)(F)C(F)(F)C(F)(F)C(F)F`, the compound was classed as inactive.

As to `O=C(O)C(F)(F)C(F)(F)C(F)(F)OC(F)(C(F)(F)F)C(F)(F)F`, the call was inactive.

For the compound `OCC(F)(F)C(F)(F)C(F)(F)C(F)(F)C(F)(F)C(F)(F)C(F)(F)C(F)(F)CO`, the call was inactive.

For `OCC(F)(F)C(F)(F)C(F)(F)CO`, the call was inactive.

In the case of `O=C(O)CCC(F)(F)C(F)(F)C(F)(F)C(F)(F)C(F)(F)C(F)(F)C(F)(F)F`, the result was inactive.

Take `OC(O)C(F)(F)C(F)(F)F`: the call was inactive.

`OCC(O)CC(F)(F)C(F)(F)C(F)(F)C(F)(F)F` (stereo not given): the call was inactive.

Consider `C=CC(=O)OCC(F)(F)C(F)(F)C(F)(F)COC(=O)C=C`, for which the outcome was inactive.

As for `NC(=O)C(F)(F)C(F)(F)C(F)(F)C(F)(F)C(F)(F)C(F)(F)C(F)(F)F`, the result was inactive.

For the compound `FC(F)(F)C(F)(F)C(F)(F)CC1CO1` (stereo not given), the compound was classed as inactive.

In the case of `C=CC(=O)OCC(F)(F)C(F)(F)C(F)(F)C(F)(F)C(F)(F)C(F)(F)C(F)(F)C(F)F`, the outcome was inactive.

On to `O=C(Cl)C(F)(F)C(F)(F)C(F)(F)C(F)(F)C(F)(F)C(F)(F)F`, for which the call was inactive.

`CNS(=O)(=O)C(F)(F)C(F)(F)C(F)(F)C(F)(F)C(F)(F)C(F)(F)C(F)(F)C(F)(F)F`: the compound was called inactive.

`COC(F)(C(F)F)C(F)(F)F` (stereo not given): the result was inactive.

For `OCCCCC(F)(F)C(F)(F)C(F)(F)C(F)(F)F`, the compound was classed as inactive.

For the compound `OCC(F)(F)C(F)(F)C(F)(F)C(F)(F)C(F)(F)C(F)(F)CO`, the compound was classed as inactive.

With `C[Si](Cl)(Cl)CCC(F)(F)C(F)(F)C(F)(F)C(F)(F)C(F)(F)C(F)(F)F`, the call was inactive.

On to `CO[Si](C)(CCC(F)(F)C(F)(F)C(F)(F)C(F)(F)C(F)(F)C(F)(F)F)OC`, for which the compound was classed as inactive.

`FC(F)(F)C(F)(F)C(F)(F)C(F)(F)C(F)(F)C(F)(F)C(F)(F)CCI`: the call was inactive.

As for `NC(O)(C(F)(F)F)C(F)(F)F`, the call was inactive.

On to `NC(=O)C(F)(F)C(F)(F)C(F)(F)C(F)(F)C(N)=O`, for which the compound was called inactive.

`O=S(=O)(O)CCC(F)(F)C(F)(F)C(F)(F)C(F)(F)C(F)(F)C(F)(F)C(F)(F)C(F)(F)F`: the call was inactive.

Consider `O=C(Cl)C(F)(F)C(F)(F)C(F)(F)C(F)(F)C(F)(F)C(F)(F)C(F)(F)F`, for which the compound was classed as inactive.

Regarding `OCC(O)CC(F)(F)C(F)(F)C(F)(F)C(F)(F)C(F)(F)C(F)(F)C(F)(F)C(F)(F)F` (stereo not given), the compound was classed as inactive.

With `CCOC(=O)CC(=O)C(F)(F)C(F)(F)F`, the outcome was inactive.

On to `O=S(=O)(Cl)C(F)(F)C(F)(F)C(F)(F)C(F)(F)C(F)(F)C(F)(F)C(F)(F)C(F)(F)F`, for which the AC50 is 88.8 µM (active).

Turning to `NS(=O)(=O)C(F)(F)C(F)(F)C(F)(F)C(F)(F)C(F)(F)C(F)(F)F`, the compound was called inactive.

Regarding `O=C(F)C1(F)C(F)(F)C(F)(F)C(F)(F)C(F)(F)C1(F)F`, the compound was called inactive.
